From PubChem BioAssay
A selection: hits, their analogues and other compounds. The true share with any hit is near 1.4%.
CRFR2-BP ag: agonists of human CRF-binding protein/CRF-R2 receptor complex; activation, % at 13.2 µM; HEK293 CRF-R2/CRF-BP, calcium dye fluorescence (FLIPR); percent of saturating CRF peptide response; 0.46% of 350,000 active; AID 588473;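 active = activation of at least 50%, plus an integration ratio under a set limit after plate pattern correction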;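 also: plate controls were neutral control wells without compound for no effect and CRF at EC100 for full effect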
IDE inh: cellular human IDE inhibition; inhibition, % at 5.59 µM; HEK cells, FAbetaB cleavage, fluorescence polarization; 0.41% of 320,000 active; AID 434962;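 active = percent inhibition above the average of all tested compounds plus 3 SD, set per screening campaign, cut at about 16% in these data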;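 also: IDE supplied by intact live HEK cells; FP after avidin binding of uncleaved biotin substrate so inhibition keeps polarization high; 0% = DMSO wells and 100% = 60 µM reference IDE inhibitor Ii1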
HNF4A DNA FP: change in binding of human HNF4 alpha to DNA; P41235; HNF4a-FITC DNA binding, fluorescence polarization, 1 h; activity change, % at 10 µM; 0.3% of 360,000 active; AID 1224865; in the data active = activity change above about 30%, passing the limit was not always enough
Target sequence (P41235 whole entry, looked up): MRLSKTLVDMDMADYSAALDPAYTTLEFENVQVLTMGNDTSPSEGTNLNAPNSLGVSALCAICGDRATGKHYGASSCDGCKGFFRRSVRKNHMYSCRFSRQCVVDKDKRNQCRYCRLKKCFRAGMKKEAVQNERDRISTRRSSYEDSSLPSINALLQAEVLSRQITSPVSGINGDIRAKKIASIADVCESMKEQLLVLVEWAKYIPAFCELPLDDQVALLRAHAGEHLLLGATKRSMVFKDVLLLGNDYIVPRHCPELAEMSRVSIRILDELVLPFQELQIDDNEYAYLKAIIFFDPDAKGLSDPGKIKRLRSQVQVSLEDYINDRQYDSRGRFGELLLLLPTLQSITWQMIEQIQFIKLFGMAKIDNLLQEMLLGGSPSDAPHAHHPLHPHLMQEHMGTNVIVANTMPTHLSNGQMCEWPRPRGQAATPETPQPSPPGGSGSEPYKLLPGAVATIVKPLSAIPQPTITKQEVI
TPT1 inh: inhibitors of Candida albicans tRNA 2'-phosphotransferase TPT1; recombinant caTPT1, FP RNA substrate dephosphorylation; inhibition, % at 5 µM; 0.81% of 300,000 active; AID 1962;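 active = inhibition above the mean of all tested compounds plus 3 SD, set per screening campaign, cut at about 24% in these data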;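 also: plate controls were DMSO alone for no effect and ferristatin control at 100 nM for full effect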
IDE cell activ: activators of human insulin-degrading enzyme in cells. P14735. HEK cells, FAbeta-B cleavage, fluorescence polarization; 0% vehicle, 100% cell-free pure enzyme wells. activation, % at 5.96 µM. 0.073% of 340,000 active;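 active = activation above the mean of all tested compounds plus 3 SD, set per screening campaign, cut at about 17% in these data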
IDE cell inh cf: confirmation of human insulin-degrading enzyme inhibitors in cells. shares compounds with IDE inh. HEK cells, FAbetaB cleavage, fluorescence polarization. inhibition, % at 5.59 µM. 51% of 1,200 active;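 active = mean inhibition across triplicate wells above the cutoff set by the earlier primary insulin-degrading enzyme screen, cut at about 16% in these data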;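 also: 0% = DMSO wells and 100% = 60 µM reference IDE inhibitor Ii1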
HEK cytotox: counter-screen for IDE inhibitors: cytotoxicity in HEK cells; shares compounds with IDE inh; HEK293 cytotoxicity, ATP luminescence; inhibition, % at 5.59 µM; 28% of 1,200 active; in the data active = inhibition above about 22%;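 also: 0% = vehicle wells and 100% = reference cytotoxic drug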
* = called active by the depositor; · = no result given.

SMILES | CRFR2-BP ag | IDE inh | HNF4A DNA FP | TPT1 inh | IDE cell activ | IDE cell inh cf | HEK cytotox
CC(=O)C1=C(C)NC(SCSc2ccccc2)=C(C#N)C1c1cccnc1 (configuration not stated) | 0 | 21* | · | 5 | · | 13 | 13
COc1cc(C(=O)N2CCN(C(=O)C3COc4ccccc4O3)CC2)cc(OC)c1OC (configuration not stated) | -1 | 23* | 5 | -2 | -15 | 16 | 9
CC1=CC(C)(C)Nc2ccc(OC(=O)c3cccnc3)cc21 | 0 | 22* | 2 | 0 | 2 | 33* | 103*
Cc1cccc(NC(=O)CCCn2c(=S)[nH]c3ccccc3c2=O)c1 | -7 | 3 | 1 | -2 | 1 | · | ·
CSc1ccc(CN2CCC(C)(Oc3ccc(-n4ccnc4)cc3)C2)cc1 (configuration not stated) | · | · | 1 | · | · | · | ·
O=C(NCC1CCCO1)c1ccc(COc2ccc(Br)cc2)cc1 (configuration not stated) | -4 | 22* | 3 | -8 | -13 | 5 | 24*
CC(C)CNc1ncnc2c1cnn2Cc1ccccc1Cl | -2 | 17* | 5 | 1 | -11 | 9 | 12
CC1Cc2cc(S(=O)(=O)N3CCC(C(=O)N4CCN(c5ccccc5F)CC4)CC3)ccc2N1C(=O)C1CC1 (configuration not stated) | 1 | 4 | -1 | 1 | -6 | · | ·
Cc1cc(SCC(=O)c2ccc(Cl)cc2)nc(=O)[nH]1 | 1 | 0 | 8 | 7 | 0 | · | ·
O=C(CSc1nc2[nH]ncc2c(=O)n1-c1ccccc1Cl)N1CCCC1 | -3 | 18* | 2 | -2 | -10 | 7 | 8
Cc1nc2ccc(N=NC3=C(O)CC(C)(C)CC3=O)cc2s1 | -2 | 2 | 4 | 4 | 3 | · | ·
CN(C)S(=O)(=O)N1CCN(CC(O)COc2ccc(-c3ccccc3)cc2)CC1 (configuration not stated) | 0 | 18* | 4 | -1 | -18 | 6 | 16
NC(=S)N/N=C\c1ccc(-c2cccc(Cl)c2Cl)o1 | 1 | 27* | 17 | 3 | -29 | 3 | 28*
CNc1cncc(-c2cccc(C(=O)NCCN(C)C)c2)n1 | · | · | 3 | · | · | · | ·
Cc1ccc([N+](=O)[O-])cc1S(=O)(=O)Nc1cccc(S(=O)(=O)Nc2ccccc2C(=O)O)c1 | 1 | 2 | -3 | · | 4 | · | ·
COc1ccc2c(c1)CC/C(=C/c1ccco1)C2=O | 5 | 19* | 5 | 15 | -4 | 2 | 15
CC(C)(C)c1ccc(C(=O)CC(=O)c2cc(Cl)ccc2O)cc1 | -1 | -9 | -1 | -1 | 3 | · | ·
COc1cc2c(C)nc3c(c(C)nn3-c3ccccc3)c2cc1OC | 0 | 8 | -3 | -2 | 2 | · | ·
Cc1cccc(C)c1Cn1c(C)c(C(=O)NCCC#N)sc1=O | · | · | 4 | · | · | · | ·
COc1ccccc1NC(=O)CSc1nnc(Cc2cc(=O)[nH]c(=O)[nH]2)n1-c1ccccc1 | 1 | 19* | -2 | -3 | -7 | 3 | 3
CC(OC(=O)C1CCC1)C(=O)Nc1cc(Cl)cc(Cl)c1 (configuration not stated) | -2 | 2 | -4 | -1 | 4 | · | ·
CN(C)c1ccc2c3c(cccc13)C(=O)N(c1ccccc1)C2=O | · | 8 | · | -18 | · | · | ·
CCN(CC)c1ccc2nc3c4ccccc4c(=O)cc-3oc2c1 | 23 | · | · | · | · | · | ·
O=C1/C(=C/c2cccnc2)SC(=S)N1Nc1ccccc1 | -1 | 10 | -4 | -4 | · | · | ·
COc1ccc(C(=O)NCC(=O)NCC(=O)OCc2ccc(Br)cc2)cc1 | -4 | 7 | 3 | -4 | -11 | · | ·
SMILES | CRFR2-BP ag | IDE inh | HNF4A DNA FP | TPT1 inh | IDE cell activ | IDE cell inh cf | HEK cytotox
COc1ccc2[nH]c3c(N4CCc5ccccc5C4)ncnc3c2c1 | -1 | 20* | 0 | -7 | -27 | 13 | 73*
Cc1ccc(-c2c(C(=O)N/N=C/c3cccc(Cl)c3)nnn2-c2nonc2N)cc1 | 0 | 53* | -1 | -3 | -42 | 45* | 10
COc1cc(-c2noc(CCCC(=O)Nc3cccnc3)n2)cc(OC)c1OC | -5 | 16* | 0 | -3 | 5 | 0 | 6
CCn1c(SCC(=O)Nc2nc(-c3ccc(C)cc3)cs2)nnc1-c1ccccc1 | -2 | 16* | 1 | -3 | -13 | 6 | 21
COc1ccc(-c2csc(NC(=O)c3cc(C)oc3C)n2)cc1OC | -1 | 17* | 12 | 9 | -12 | 13 | 21
O=C(NNC1=Nc2cccc3cccc1c23)c1ccccc1Br | 0 | 16* | 3 | -1 | -9 | 5 | 19
O=S(=O)(NC1=NCCC1)c1cccc(NC(=S)NCCc2ccccc2)c1 | -1 | 22* | -2 | -2 | -4 | 11 | 6
Cc1cccc(C)c1NC(=O)CNC(=O)C(C)NC(C)c1ccccc1Br (configuration not stated) | 1 | 4 | 3 | · | 4 | · | ·
CCCOc1ccc(-c2c(C(=O)N/N=C(\C)COc3ccccc3)nnn2-c2nonc2N)cc1 | 2 | 20* | 2 | 0 | -1 | 6 | 3
CCOc1ccc(N(CC(=O)Nc2ccccc2C(=O)N2CCCC2)S(C)(=O)=O)cc1 | -1 | 3 | -3 | -1 | 1 | · | ·
CC(C)c1nnc(NC(=O)CCC(=O)NCc2ccc(F)cc2)s1 | 0 | 1 | 2 | -2 | -3 | · | ·
Cc1cc2nc(-c3ccc(SCC(=O)Nc4ccc(S(=O)(=O)N5CCCC5)cc4)nc3)[nH]c2cc1C | 6 | 17* | 33 | 9 | -4 | 4 | 20
C[C@@H]1CN([C@H](C)CO)C(=O)c2cccc(NS(=O)(=O)c3ccccc3)c2O[C@H]1CN(C)C | 4 | 4 | 0 | · | 2 | · | ·
Cc1ccc(S(=O)(=O)N2CCCCC2)cc1NC(=O)CNc1ccc(C(F)(F)F)cc1 | 2 | 4 | 4 | -1 | 4 | · | ·
CCN1CCc2c(sc(NC(=S)NC(=O)c3ccccc3)c2C#N)C1 | 29 | 26* | 9 | 28* | -7 | 4 | 16
CCOC(=O)CC1=C(C(=O)OCC)C(c2ccc(C)o2)C(C#N)=C(N)O1 (configuration not stated) | 1 | 1 | -11 | -25 | -2 | · | ·
O=C(Nc1ccc(F)cc1)c1ccc2ncsc2c1 | -1 | 5 | -1 | -4 | 5 | · | ·
Oc1ccc(Br)cc1C=Nc1ccc2c3c(cccc13)CC2 | 5 | 22* | 30 | 7 | -3 | 1 | 10
N#Cc1c(C(F)(F)F)cc(-c2ccco2)nc1SCc1ccncc1 | 0 | 8 | 13 | 23 | 1 | · | ·
Cc1cccc(N2C(=O)c3cccc4c(N)ccc(c34)C2=O)c1 | 268* | 73* | -98 | -71 | -43 | 96* | 4
CCN(CC)S(=O)(=O)c1cc(NC(=O)c2ccc3c(c2)NC(=O)C(C)S3)ccc1C (configuration not stated) | 0 | -1 | -2 | · | 0 | · | ·
N#CC1=C(N)Oc2cc(O)ccc2C1c1ccncc1 (configuration not stated) | 1 | 131* | 1 | 20 | -16 | 11 | 11
